Results: PubChem BioAssay (NCATS)
Records with an inconclusive call do not appear. Active and inactive are the calls of the source. Calls come from the whole dose curve; as a rule, active = well fitted inhibition curve with a large enough effect; inconclusive = small, poorly fitted or top-dose-only effect; inactive = flat fitted curve, though single readings scatter.

What was measured:
Test in all cases: qHTS profiling for inhibitors of Plasmodium falciparum proliferation (AID 504749); note: nearly all actives have a fitted effect of over 60% in size
Details in all cases: P. falciparum in erythrocytes, SYBR Green DNA, 72 h; series mostly up to 28.7 µM
[1] = tested on: CP185
Summary of the method: (§1)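 P. falciparum-infected erythrocytes (0.3% parasitemia, 2.5% hematocrit final) were exposed to compounds for 72 h at 37 C in 5% CO2, then lysed with SYBR Green buffer overnight at room temperature; parasite DNA fluorescence was normalized to artemisinin and DMSO controls.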

[2] = tested on: CP191
Summary of the method: as §1

[3] = tested on: CP192
Summary of the method: as §1

[4] = tested on: CP194
Summary of the method: as §1

[5] = tested on: CP201
Summary of the method: as §1

[6] = tested on: CP203
Summary of the method: as §1

[7] = tested on: CP211
Summary of the method: as §1

[8] = tested on: CP215
Summary of the method: as §1

[9] = tested on: CP217
Summary of the method: as §1

[10] = tested on: CP237
Summary of the method: as §1

[11] = tested on: CP238
Summary of the method: as §1

[12] = tested on: CP247
Summary of the method: as §1

[13] = tested on: CP250
Summary of the method: as §1

[14] = tested on: CP252
Summary of the method: as §1

[15] = tested on: CP256
Summary of the method: as §1

[16] = tested on: CP260
Summary of the method: as §1

[17] = tested on: CP262
Summary of the method: as §1

[18] = tested on: CP265
Summary of the method: as §1

[19] = tested on: CP266
Summary of the method: as §1

[20] = tested on: CP268
Summary of the method: as §1

Measured: Potency
Potency is the fitted concentration of half-maximal effect.

CC[N+]1(C)CCCC(OC(=O)C(O)(c2ccccc2)c2ccccc2)C1 (stereo unspecified)
inactive: all assays above

CCCC(C)(COC(N)=O)COC(=O)NC(C)C (stereo unspecified)
not listed: [6]
inactive: all other assays above

c1ccc(C2CC2)c(OCC2=NCCN2)c1
not listed: [6] | [10] | [12] | [17]
inactive: all other assays above

O=C(NC(O)C(Cl)(Cl)Cl)NC(O)C(Cl)(Cl)Cl (stereo unspecified)
not listed: [6]
inactive: all other assays above

NCCc1cc(O)c(O)cc1O
inactive: all assays above

C#CCOC(C(=O)OCCN(C)C)(c1ccccc1)c1ccccc1
not listed: [6]
inactive: all other assays above

CC1NCCOC1c1ccccc1 (stereo unspecified)
not listed: [6] | [10]
inactive: all other assays above

Cn1c(CCCC(=O)O)nc2cc(N(CCCl)CCCl)ccc21
inactive: all assays above

CN1C(=S)CN=C(c2ccccc2)c2cc(Cl)ccc21
not listed: [3] | [12]
inactive: all other assays above

N#CC(C#N)=Cc1ccc(O)c(O)c1
not listed: [2] | [8] | [13] | [15]
inactive: all other assays above

CN1C[C@H](CNC(=O)OCc2ccccc2)C[C@@H]2c3cccc4c3c(cn4C)C[C@H]21
active: [1] 8.91 µM | [7] 9.53 µM | [9] 7.94 µM | [10] 8.91 µM | [11] 11.2 µM | [14] 10 µM | [15] 6.31 µM | [16] 11.2 µM | [17] 6.75 µM | [18] 5.62 µM

Cc1ccc(-c2nc3ccc(C)cn3c2CC(=O)N(C)C)cc1
not listed: [2] | [15]
inactive: all other assays above

c1ccc2c(c1)Nc1ccccc1S2
inactive: [5] | [11] | [18] | [19]
active: [2] 7.94 µM | [12] 10 µM | [13] 4.47 µM | [16] 10 µM

CCOC(=O)C1(c2ccccc2)CCN(CCC(C#N)(c2ccccc2)c2ccccc2)CC1
active: [1] 3.16 µM | [2] 3.16 µM | [3] 4.78 µM | [5] 4.26 µM | [8] 4.26 µM | [9] 3.16 µM | [10] 3.98 µM | [11] 3.16 µM | [12] 4.47 µM | [13] 3.55 µM | [14] 3.55 µM | [15] 1.58 µM | [16] 3.55 µM | [17] 5.36 µM | [18] 2.51 µM | [19] 6.01 µM | [20] 3.79 µM

CCN(CC)CCOC(=O)C(O)(c1ccccc1)c1ccccc1
not listed: [6] | [8] | [15]
inactive: all other assays above

CCCC1CCCCN1 (stereo unspecified)
not listed: [6] | [7] | [12] | [13] | [19]
inactive: all other assays above

Oc1ccc(Cl)cc1Cc1ccccc1
active: [6] 16.9 µM
inactive: [1] | [5] | [7] | [11] | [13] | [17] | [19]

CC[C@@H](CO)NC(=O)[C@@H]1C=C2c3cccc4[nH]cc(c34)C[C@H]2N(C)C1
not listed: [3]
inactive: all other assays above

CC(C)NCC(O)c1ccccc1Cl (stereo unspecified)
inactive: [5] | [19]
active: [9] 10 µM | [10] 5.01 µM | [16] 11.2 µM

FC(F)(F)c1cccc(C2=CCN(CCc3ccc4ccccc4c3)CC2)c1
not listed: [2] | [6] | [15] | [20]
inactive: all other assays above

O=[N+]([O-])c1cc([As](=O)(O)O)ccc1O
active: [2] 3.16 µM | [9] 3.16 µM | [10] 3.16 µM | [13] 3.16 µM | [14] 3.16 µM | [16] 3.16 µM

CC(CCc1ccccc1)NC(C)C(O)c1ccc(O)cc1 (stereo unspecified)
inactive: [1] | [2] | [3] | [9] | [13] | [14] | [15] | [17] | [19]
active: [10] 5.62 µM

Cc1ccc(S(=O)(=O)N[C@@H](CCCCN)C(=O)CCl)cc1
active: [2] 8.91 µM | [12] 5.62 µM | [13] 7.94 µM | [15] 7.94 µM
inactive: [3] | [5] | [7] | [8] | [19] | [20]

CC(=O)Nc1cc([As](=O)(O)O)ccc1O
not listed: [5] | [6]
inactive: all other assays above

Fc1ccc(C(OCCN2CCN(CCCc3ccccc3)CC2)c2ccc(F)cc2)cc1
active: [1] 10 µM | [2] 10 µM | [7] 13.5 µM | [9] 8.91 µM | [10] 10 µM | [11] 12.6 µM | [12] 10 µM | [14] 11.2 µM | [16] 10 µM
inactive: [17]

O=c1[nH]c2ccccc2n1CCCN1CCC(n2c(=O)[nH]c3cc(Cl)ccc32)CC1
active: [2] 3.98 µM | [10] 7.94 µM | [16] 11.2 µM
inactive: [5] | [17] | [19]

N[C@@H](Cc1ccc(N(CCCl)CCCl)cc1)C(=O)O
inactive: [3] | [5] | [7] | [8] | [15] | [17] | [19] | [20]

Oc1cc(Cl)ccc1Oc1ccc(Cl)cc1Cl
inactive: [19]
active: [2] 11.2 µM | [3] 12 µM | [4] 13.5 µM | [8] 13.5 µM | [9] 7.94 µM | [10] 7.08 µM | [11] 10 µM | [14] 7.94 µM | [16] 11.2 µM

CCN(C(C)=O)c1cccc(-c2ccnc3c(C#N)cnn23)c1
not listed: [3] | [6]
inactive: all other assays above

CC(C)(C)NCC(O)c1cc(Cl)c(N)c(Cl)c1 (stereo unspecified)
inactive: [5] | [7] | [9] | [12] | [13] | [15] | [19] | [20]
active: [10] 7.94 µM

CCCN1CCC[C@@H]2Cc3[nH]ncc3C[C@H]21
inactive: [3] | [4] | [5] | [7] | [8] | [17] | [19] | [20]

NP(N)(=O)NC(=O)c1ccc(F)cc1
not listed: [1] | [6]
inactive: all other assays above

O=c1[nH]c2ccccc2n1C1CCN(CCCC(c2ccc(F)cc2)c2ccc(F)cc2)CC1
active: [8] 13.5 µM | [10] 7.94 µM | [16] 12.6 µM
not listed: [2] | [4] | [6] | [7] | [15]
inactive: all other assays above

C[C@]12C/C(=C/O)C(=O)C[C@@H]1CC[C@@H]1[C@@H]2CC[C@@]2(C)[C@H]1CC[C@]2(C)O
not listed: [2] | [6] | [12]
inactive: all other assays above

C=C(C)[C@H]1Cc2c(ccc3c2O[C@@H]2COc4cc(OC)c(OC)cc4[C@@H]2C3=O)O1
not listed: [4] | [6] | [17]
inactive: all other assays above

CC[N+](CC)(CC)CC
not listed: [6] | [8]
inactive: all other assays above
